Molecules are shown by their SMILES. Results filed as inconclusive are left out. Entries that show only a call come without a potency. The source holds several records for some structures; these can differ, active in one and inactive in another. Active and inactive are the calls of the source. Calls come from the whole dose curve; as a rule, active = well fitted cell-killing curve with a large enough effect in the repeat runs; inconclusive = weak or mixed curves, or effect the other way; inactive = flat fitted curve, though single readings scatter. Residues, ends and D or L forms follow the SMILES beside them.
Potency is the fitted concentration of half-maximal effect.

The test is described as follows: qHTS RealTime-Glo MT Cell Viability Assay in HepG2 cells - 40 hour (AID 1224870). Note: nearly all actives have a fitted effect of over 50% in size. To be noted: RealTime-Glo luminescence; series mostly up to 76.8 µM. The procedure, abridged:
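Real-time viability: cells seeded at 600 per well together with NanoLuc and cell-permeant prosubstrate, compounds added after 5 h incubation. Luminescence tracked at 0, 8, 16, 24, 32 and 40 h of exposure.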
Background: In qHTS, concentration-response curves come from the screen itself.
With `O=C1CN(/N=C/c2ccc([N+](=O)[O-])o2)C(=O)N1`, the Potency entry is “inactive”. For the compound `CC(O)C(=O)O` (stereo unspecified), the Potency entry is “inactive”. To `O=NO` belongs “inactive”; to `CNC[C@H](O)c1cccc(O)c1`, “inactive”. With `CCOc1ccc(NC(=O)CC(C)O)cc1` (stereo unspecified), the Potency entry was “inactive”. To `CCCC(CCC)C(=O)O` belongs “inactive”. With `O=C(O)C(=O)O`, the Potency result is “inactive”.

With `CCCCC(CC)COC(=O)/C=C/c1ccc(OC)cc1` (stereo unspecified), the Potency entry is “inactive”. The same measure for `O=S(=O)(O)NC1CCCCC1`: “inactive”. For `O=C(O)c1cccnc1`, the Potency result is “inactive”. Take `NC(N)=O`: the Potency entry was “inactive”.

With `CCCCC1C(=O)N(c2ccccc2)N(c2ccccc2)C1=O`, the Potency entry is “inactive”.

In the case of `CC(O)CO` (stereo unspecified), the Potency entry was “inactive”. Regarding `O=c1ccc2ccccc2o1`, the Potency result was “inactive”. Turning to `O=C(c1ccccc1)c1ccccc1`, the Potency entry was “inactive”. The same measure for `NS(=O)(=O)c1cc(C(=O)O)c(NCc2ccco2)cc1Cl`: “inactive”; for `CC(C)(Oc1ccc(C2CC2(Cl)Cl)cc1)C(=O)O` (stereo unspecified): “inactive”. Take `CC(C)[C@@H]1CC[C@@H](C)C[C@H]1O`: the Potency entry is “inactive”. With `CC(=O)Nc1nnc(S(N)(=O)=O)s1`, the Potency result was “inactive”. Consider `O=C(O)c1cccc([N+](=O)[O-])c1`, for which the Potency result is “inactive”.

Consider `NC(=O)NC1NC(=O)NC1=O` (stereo unspecified), for which the Potency entry is “inactive”.

As to `O=S(=O)(O)c1ccc2cc(O)ccc2c1`, the Potency result is “inactive”. For the compound `c1ccc2[nH]ccc2c1`, the Potency is 3.41 µM (active) and inactive. On to `CCCCOC(=O)CC(CC(=O)OCCCC)(OC(C)=O)C(=O)OCCCC`, for which the Potency entry is “inactive”. As for `O=C1NC(=O)c2ccccc21`, the Potency result was “inactive”. On to `N=C(N)c1ccc(OCCCCCOc2ccc(C(=N)N)cc2)cc1`, for which the Potency is 54.7 µM (active) and inactive. As to `O=C(O)/C=C\C(=O)O`, the Potency entry is “inactive”. Regarding `CC(=O)OCC(COC(C)=O)OC(C)=O`, the Potency result was “inactive”.

For `CC1(C)[C@@H]2CC[C@@]1(C)C(=O)C2`, the Potency result was “inactive”. As to `C/C=C/c1ccc(OC)cc1`, the Potency entry was “inactive”. For `O=C(O)CCC(=O)O`, the Potency entry is “inactive”. The same measure for `COC(=O)[C@H](Cc1ccccc1)NC(=O)[C@@H](N)CC(=O)O` (H-Asp-Phe-OMe): “inactive”; for `C1N2CN3CN1CN(C2)C3`: “inactive”; for `O=C(c1ccccc1)C(O)c1ccccc1` (stereo unspecified): “inactive”. To `O=C(O)CCCCC(=O)O` belongs “inactive”; to `O=c1cc[nH]c(=S)[nH]1`, “inactive”.
